Reference: the antibiotic and cytotoxicity screens of Wong et al. (2023)
Among all 39,000 compounds or so, about 1,500 (3.8%) were called active. This is one part of a sample in which actives are shown more often than they occur.

Each molecule was assayed on HSkMC (human skeletal muscle cells) (assay: cytotoxicity call (relative viability < 0.9)). Conditions: 10 µM.
For `COC(=O)[C@H]1c2cc3c(c(O)c2[C@@H](O[C@@H]2O[C@H](C)[C@H](OC)[C@](C)(OC)[C@@H]2OC)C[C@@]1(C)O)C(=O)c1c(O)cc2c(c1C3=O)O[C@H]1O[C@@]2(C)[C@@H](O)[C@H](N(C)C)[C@@H]1O`, the cytotoxicity call was “inactive”.
For `C[C@H](O)C#Cc1ccc2c(c1)O[C@H](CN(C)C(=O)Nc1ccccc1)[C@@H](C)CN([C@@H](C)CO)S2(=O)=O`, the cytotoxicity call was “inactive”.
With `COc1ccc2c3c([nH]c2c1)[C@H](CO)N(C[C@]13CCN(CC1)CC1CCCCC1)C(=O)Nc1cccc(c1)F` the cytotoxicity call was “active”.
For `C[C@@H]1CCCCO[C@H](CN(C)Cc2ccc(Cl)c(Cl)c2)[C@@H](C)CN([C@H](C)CO)C(=O)c2cc(NC(=O)c3ccncc3)ccc2O1`, the cytotoxicity call was “inactive”.
`COc1ccc(S(=O)(=O)N(C)C[C@@H]2OCCCC[C@@H](C)Oc3ccc(NC(=O)c4ccccc4)cc3C(=O)N([C@H](C)CO)C[C@H]2C)cc1` was tested, and the cytotoxicity call was “inactive”.
In the case of `O=C(CN1CCOCC1)NCC[C@@H]1CC[C@H](NC(=O)c2ccc3c(c2)OCO3)[C@@H](CO)O1`, the cytotoxicity call is reported as “inactive”.
`COc1ccccc1S(=O)(=O)N(C)C[C@H]1OCc2cn(nn2)CCCC(=O)N([C@H](C)CO)C[C@H]1C` was tested, and the cytotoxicity call was “inactive”.
`COc1ccccc1C(=O)Nc1ccc2c(c1)C(=O)N(C)[C@H]1CC[C@@H](CC(=O)NCc3ccc(Cl)c(Cl)c3)O[C@@H]1CO2` was tested, and the cytotoxicity call was “active”.
`C[C@@H]1CCCCO[C@@H](CN(C)C(=O)Cc2ccccc2)[C@@H](C)CN([C@H](C)CO)C(=O)c2cc(NC(=O)c3ccccc3)ccc2O1` was tested, and the cytotoxicity call was “inactive”.
In the case of `O=C1O[C@H](c2ccccc2)[C@H](c2ccccc2)N2[C@H]1[C@@H](C(=O)O)[C@]1(C(=O)Nc3ccc(C#CC4=CCCCC4)cc31)[C@H]2c1ccccc1OCCO`, the cytotoxicity call is reported as “inactive”.
`COc1ccc(CN(C)C[C@@H]2OCCCC[C@@H](C)Oc3ccc(NC(=O)Nc4c(C)noc4C)cc3C(=O)N([C@H](C)CO)C[C@@H]2C)cc1` was tested, and the cytotoxicity call was “inactive”.
In the case of `C[C@H](CO)N1C[C@H](C)[C@@H](CN(C)Cc2ccc(Cl)c(Cl)c2)OCCCC[C@H](C)Oc2ccc(NC(=O)Nc3ccc4c(c3)OCO4)cc2C1=O`, the cytotoxicity call is reported as “active”.
For `O=C(O)c1cc2sccc2s1`, the cytotoxicity call was “inactive”.
For `CN1CCN(C(=O)C[C@H]2CC[C@H](NC(=O)c3ccc4c(c3)OCO4)[C@H](CO)O2)CC1`, the cytotoxicity call was “inactive”.
With `C=CC[C@H](CC(=O)NCCO)C(=O)N[C@@H](COC(=O)[C@@H](CC=C)CC(=O)OC(C)(C)C)Cc1c[nH]c2ccccc12` the cytotoxicity call was “inactive”.
In the case of `CCCC(=O)N1CC[C@]2(CC1)CN([C@H](CO)c1c2c2ccc(cc2n1C)OC)C(=O)CN1CCOCC1`, the cytotoxicity call is reported as “inactive”.
With `O=C(CN1CCOCC1)NCC[C@@H]1CC[C@H](NS(=O)(=O)c2ccc(Cl)cc2)[C@@H](CO)O1` the cytotoxicity call was “inactive”.
In the case of `CC(C)=CCc1c2c(c3occ(-c4ccc(O)cc4)c(=O)c3c1O)C=CC(C)(C)O2`, the cytotoxicity call is reported as “inactive”.
In the case of `C[C@@H]1CN([C@@H](C)CO)C(=O)Cc2cc(NC(=O)Nc3ccc(F)cc3)ccc2O[C@@H]1CN(C)Cc1ccc(-c2ccccc2)cc1`, the cytotoxicity call is reported as “inactive”.
With `C[C@H]1CN([C@@H](C)CO)C(=O)c2cccc(NC(=O)C3CCCCC3)c2O[C@@H]1CN(C)Cc1ccc(Cl)c(Cl)c1` the cytotoxicity call was “inactive”.
For `Cc1noc(C)c1NC(=O)Nc1ccc2c(c1)C(=O)N([C@H](C)CO)C[C@@H](C)[C@@H](CN(C)Cc1ccc(Oc3ccccc3)cc1)O2`, the cytotoxicity call was “inactive”.
With `COc1ccc(S(=O)(=O)Nc2ccc3c(c2)C(=O)N([C@@H](C)CO)C[C@H](C)[C@@H](CN(C)C(=O)Nc2c(C)noc2C)OCCCC[C@@H](C)O3)cc1` the cytotoxicity call was “inactive”.
With `CCCNC(=O)N(C)C[C@@H]1Oc2cc(C#Cc3cccc(F)c3)ccc2S(=O)(=O)N([C@@H](C)CO)C[C@H]1C` the cytotoxicity call was “inactive”.
`C[C@H](CO)N1C[C@H](C)[C@H](CN(C)C(=O)Nc2ccc(C(F)(F)F)cc2)OCCCC[C@H](C)Oc2ccc(NS(=O)(=O)c3cn(C)cn3)cc2C1=O` was tested, and the cytotoxicity call was “inactive”.
In the case of `Nc1cnc2ncc(N)cc2c1`, the cytotoxicity call is reported as “inactive”.
`O=C(Nc1cc(Cl)ccc1Cl)c1cc(Cl)ccc1NS(=O)(=O)c1ccc(Cl)c([N+](=O)[O-])c1` was tested, and the cytotoxicity call was “inactive”.
`C[C@@H]1CCCCO[C@@H](CN(C)Cc2ccccc2)[C@H](C)CN([C@@H](C)CO)C(=O)c2cc(NC(=O)Nc3cccc4ccccc34)ccc2O1` was tested, and the cytotoxicity call was “inactive”.
With `Nc1nc(=O)c2[nH]c(=O)cnc2[nH]1` the cytotoxicity call was “inactive”.
In the case of `COc1ccc(S(=O)(=O)Nc2ccc3c(c2)C(=O)N([C@@H](C)CO)C[C@H](C)[C@@H](CN(C)C(=O)Nc2ccc4c(c2)OCO4)OCCCC[C@H](C)O3)cc1`, the cytotoxicity call is reported as “inactive”.
`C[C@@H]1CN([C@H](C)CO)C(=O)c2cc(NC(=O)Nc3cccc4ccccc34)ccc2O[C@H]1CN(C)Cc1ccc(-c2ccccc2)cc1` was tested, and the cytotoxicity call was “inactive”.
With `COc1ccccc1C#Cc1cnc2c(c1)C(=O)N([C@H](C)CO)C[C@@H](C)[C@H](CN(C)C(=O)c1ccc3c(c1)OCO3)O2` the cytotoxicity call was “inactive”.
In the case of `COc1ccc(NC(=O)Nc2ccc3c(c2)CC(=O)N([C@@H](C)CO)C[C@@H](C)[C@@H](CN(C)Cc2ccc(Cl)c(Cl)c2)O3)cc1`, the cytotoxicity call is reported as “inactive”.
With `C[C@H](CO)N1C[C@H](C)[C@@H](CN(C)Cc2ccccc2)OCCCC[C@H](C)Oc2ccc(NC(=O)Nc3cccc4ccccc34)cc2C1=O` the cytotoxicity call was “active”.
For `C=CCOC(=O)[C@H]1[C@@H]2C(=O)O[C@@H](c3ccccc3)[C@@H](c3ccccc3)N2[C@@H](c2ccc(OCCOC(=O)[C@@H]3C[C@@H]4C(=O)N[C@@H](CCCC[N+](C)(C)C)C(=O)N4[C@@H]3c3cccc(OCCO)c3)cc2)[C@]12C(=O)Nc1ccc(I)cc12`, the cytotoxicity call was “inactive”.
For `COc1ccc(S(=O)(=O)Nc2ccc3c(c2)C(=O)N([C@H](C)CO)C[C@H](C)[C@@H](CN(C)Cc2ccc(Cl)c(Cl)c2)OCCCC[C@@H](C)O3)cc1`, the cytotoxicity call was “inactive”.
In the case of `Cc1noc(C)c1S(=O)(=O)Nc1ccc2c(c1)C(=O)N([C@H](C)CO)C[C@@H](C)[C@@H](CN(C)Cc1ccc(C(F)(F)F)cc1)OCCCC[C@H](C)O2`, the cytotoxicity call is reported as “inactive”.
`Cc1ccc(S(=O)(=O)Nc2ccc3c(c2)CC(=O)N([C@@H](C)CO)C[C@@H](C)[C@H](CN(C)C(=O)NC(C)C)O3)cc1` was tested, and the cytotoxicity call was “inactive”.
With `CO[C@@H]1CN(C)C(=O)c2ccc(NC(=O)CN(C)C)cc2OC[C@@H](C)N(C(=O)c2ccncc2)C[C@H]1C` the cytotoxicity call was “inactive”.
For `COc1ccccc1CNC(=O)C[C@@H]1C[C@H]2c3cc(NC(=O)c4cccnc4)ccc3O[C@H]2[C@@H](CO)O1`, the cytotoxicity call was “inactive”.
For `Cc1ccc(S(=O)(=O)Nc2ccc3c(c2)C(=O)N([C@@H](C)CO)C[C@@H](C)[C@H](CN(C)Cc2ccc(C(F)(F)F)cc2)OCCCC[C@H](C)O3)cc1`, the cytotoxicity call was “inactive”.
`O=C(C[C@H]1CC[C@@H]2[C@H](COC[C@@H](O)CN2S(=O)(=O)c2cccc(F)c2)O1)NCCCN1CCOCC1` was tested, and the cytotoxicity call was “inactive”.
For `C[C@@H]1CN([C@@H](C)CO)C(=O)c2cccc(NC(=O)Nc3ccc(C(F)(F)F)cc3)c2O[C@H]1CN(C)C(=O)NC1CCCCC1`, the cytotoxicity call was “active”.
`C[C@@H]1CCCCO[C@H](CN(C)Cc2ccc(Cl)c(Cl)c2)[C@@H](C)CN([C@H](C)CO)C(=O)c2cc(NS(=O)(=O)c3ccccc3)ccc2O1` was tested, and the cytotoxicity call was “inactive”.
`C[C@@H]1CCCCO[C@@H](CN(C)Cc2ccc(C(F)(F)F)cc2)[C@H](C)CN([C@H](C)CO)C(=O)c2cc(NC(=O)c3ccncc3)ccc2O1` was tested, and the cytotoxicity call was “inactive”.
In the case of `Cc1cccc([C@@H](N)c2nccn2C)c1`, the cytotoxicity call is reported as “inactive”.
`O=C(C[C@H]1C[C@H]2c3cc(NC(=O)NC4CCCC4)ccc3O[C@H]2[C@H](CO)O1)NCc1ccc(-c2ccccc2)cc1` was tested, and the cytotoxicity call was “inactive”.
`O=C(C[C@@H]1C[C@@H]2c3cc(NC(=O)Nc4ccc(C(F)(F)F)cc4)ccc3O[C@@H]2[C@H](CO)O1)NCc1cc(F)ccc1F` was tested, and the cytotoxicity call was “inactive”.
`Cc1ccc(-c2ccc3c(c2)O[C@@H](CN(C)C(=O)NC(C)C)[C@H](C)CN([C@H](C)CO)S3(=O)=O)cc1` was tested, and the cytotoxicity call was “inactive”.
With `Clc1ccc(C(c2ccc(Cl)cc2)[n+]2ccn(C[C@@H](OCc3ccc(Cl)cc3Cl)c3ccc(Cl)cc3Cl)c2)cc1` the cytotoxicity call was “active”.
With `C[C@H](CO)N1C[C@H](C)[C@@H](CN(C)S(=O)(=O)c2ccc(Cl)cc2)Oc2ccc(N(C)C)cc2C1=O` the cytotoxicity call was “inactive”.
`C[C@H](CO)N1C[C@H](C)[C@H](CN(C)Cc2ccncc2)Oc2c(NC(=O)Nc3cccc4ccccc34)cccc2C1=O` was tested, and the cytotoxicity call was “inactive”.
With `COc1ccc(CN(C)C[C@H]2OCCCC[C@H](C)Oc3ccc(NC(=O)Nc4ccc(C(F)(F)F)cc4)cc3C(=O)N([C@H](C)CO)C[C@H]2C)cc1` the cytotoxicity call was “active”.
`C[C@@H]1CCCCO[C@H](CN(C)C(=O)c2ccccc2)[C@@H](C)CN([C@@H](C)CO)C(=O)c2cc(NS(=O)(=O)c3cccs3)ccc2O1` was tested, and the cytotoxicity call was “inactive”.
For `C[C@H](CO)N1C[C@H](C)[C@H](CN(C)Cc2ccc(-c3ccccc3)cc2)Oc2ccc(NC(=O)NC3CCCCC3)cc2CC1=O`, the cytotoxicity call was “inactive”.
For `COc1cccc(S(=O)(=O)Nc2ccc3c(c2)[C@H]2C[C@@H](CC(=O)NCc4ccccc4F)O[C@@H](CO)[C@H]2O3)c1`, the cytotoxicity call was “inactive”.
In the case of `CC(N)O.Cc1cc(CC(C)CC(C)(C)C)n(O)c(=O)c1` (stereo not drawn), the cytotoxicity call is reported as “inactive”.
`C[C@@H]1CN([C@@H](C)CO)C(=O)Cc2cc(NC(=O)CCCCCC(=O)Nc3ccccc3N)ccc2O[C@@H]1CN(C)CC1CCCCC1` was tested, and the cytotoxicity call was “inactive”.
With `C[C@H]1CCCCO[C@@H](CN(C)CC2CCCCC2)[C@@H](C)CN([C@@H](C)CO)C(=O)c2cc(NC(=O)Nc3ccc4c(c3)OCO4)ccc2O1` the cytotoxicity call was “active”.
With `COc1ccc(C#Cc2ccc3c(c2)[C@]2(C(=O)N3)[C@H](c3ccccc3OCCO)N3[C@H](c4ccccc4)[C@H](c4ccccc4)OC(=O)[C@H]3[C@@H]2C(=O)NC[C@H](O)c2ccccc2)cc1` the cytotoxicity call was “inactive”.
For `CC(C)(C)S(=O)N1Cc2cc(C(=O)Nc3ccc(-c4ccccc4)cc3)nc(-c3cccc(-c4cccc(F)c4)c3)c2[C@@H]1CCO` (stereo partly drawn), the cytotoxicity call was “active”.
`CCOC(=O)c1c(CN2CCN(c3ccccc3)CC2)n(C2CCCCC2)c2cc(Br)c(O)cc12` was tested, and the cytotoxicity call was “active”.
For `C[C@H](CO)N1C[C@H](C)[C@H](CN(C)Cc2ccc(Oc3ccccc3)cc2)Oc2ccc(NS(=O)(=O)c3ccc(F)cc3)cc2CC1=O`, the cytotoxicity call was “active”.
In the case of `C[C@@H]1CN([C@H](C)CO)C(=O)c2cc(NC(=O)C3CC3)ccc2O[C@H]1CN(C)S(=O)(=O)c1cccs1`, the cytotoxicity call is reported as “inactive”.
